# Results: PubChem BioAssay AID624134 (Broad Institute, 2012)
# The campaign covered roughly 1,600 compounds. About 1,100 (69%) were called active. So high a share suggests a set chosen from earlier hits. The list is a sample of the results. Measured potencies and affinities stand elsewhere. Results filed as inconclusive are left out.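 How the source made its calls: active means signal drop with fitted half-maximal concentration no higher than twice the top valid tested concentration; inconclusive means flat curve with 30 to 70% signal loss, or poor fit; inactive means the rest, including signal rises and flat curves within 30%.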
# Test: HepG2 cell cytotoxicity, dose response, cytotoxicity control for Shn3 inhibitor project, CellTiter-Glo, cherry-picked (AID 624134)
# Details: HepG2 viability, CellTiter-Glo ATP luminescence, 48 h; series mostly up to 35 µM
row,Compound,outcome
1,CCO[C@@H]1OC(C(=O)NC2CC2)=C[C@H](c2coc3ccccc3c2=O)[C@H]1CCCO,inactive
2,CCCCCCCCCCOC(=O)Cn1c(COc2ccc(OC)cc2)[n+](C)c2ccccc21,inactive
3,CSc1cccc(NC(=O)N2CCCC(CNS(=O)(=O)Cc3ccccc3)C2)c1 (stereo not drawn),inactive
4,Cc1nc2ncnn2c(C)c1Cc1cccc(F)c1,inactive
5,CC(C)=CCC/C(C)=C/CNC(=O)C[C@H]1C[C@H](C(=O)N2CCOCC2)[C@@]2(C)c3[nH]c4cc(CCC(=O)N(C)C)ccc4c3CCN2C1=O,inactive
6,CCC(=O)c1cn(CC(=O)Nc2cccc(C)c2C)c2ccccc12,inactive
7,O=C(Cn1cc(C(=O)C2CC2)c2ccccc21)Nc1ccccc1Cl,inactive
8,CCN(CC)C(=S)Sc1c(-c2ccccc2)c2cc(Cl)ccc2[nH]c1=O,inactive
9,O=C(COC(=O)c1n[nH]c2ccccc12)Nc1ccc(S(=O)(=O)N2CCCC2)cc1,inactive
10,COc1ccc(C(=O)NNC(=O)c2cccc(S(=O)(=O)N3CCOCC3)c2)cc1,inactive
11,COc1ccc(NS(=O)(=O)c2ccc(NC(=O)C(CCSC)NC(N)=O)cc2)cc1 (stereo not drawn),inactive
12,O=C(Nc1ccc(S(=O)(=O)N2CCN(Cc3ccccc3)CC2)cc1)c1cnccn1,inactive
13,O=C(CCS(=O)(=O)c1ccccc1)Nc1nc2c(s1)CCCC2,inactive
14,COc1ccccc1/C=C1\CCCC2=C1Nc1nnnn1C2c1ccccc1OC (stereo not drawn),inactive
15,O=C(O)c1cccc(COc2ccc(CO)cc2Cl)c1,inactive
16,O=C(O)c1cccc(COc2ccccc2Cl)c1,inactive
17,CCN(CC)Cc1c(O)ccc2c1O/C(=C\C=C\c1ccccc1)C2=O,inactive

row,Compound,outcome
1,Cc1ccc(-c2ccc(/C=C3\C(=O)ON=C3c3ccccc3)o2)c([N+](=O)[O-])c1,inactive
2,Cc1ccc(NC(=O)C2CCCN(S(=O)(=O)c3c(C)noc3C)C2)cc1 (stereo not drawn),inactive
3,Cc1csc(=O)n1CCC(=O)N(C)Cc1c(F)cccc1Cl,inactive
4,CCn1cc(CNCc2cn(-c3ccccc3C)nc2-c2ccc(OC)c(F)c2)cn1,inactive
5,CCN(CC)S(=O)(=O)c1ccc(N2CCOCC2)c(NC(=O)c2nn(C(C)C)c(=O)c3ccccc23)c1,inactive
6,CCOC(=O)C1CCN(c2cc3c(cc2NC(=O)c2ccccc2Br)n(C)c(=O)n3C)CC1,inactive
7,CC[C@]12c3[nH]c4cc(CCC(=O)N(C)C)ccc4c3CCN1C(=O)[C@@H](CC(=O)NC/C=C(\C)CCC=C(C)C)C[C@@H]2C(=O)N1CCN(C(=O)c2ccco2)CC1,inactive
8,COc1ccc(-c2cc(C(F)(F)F)nc(S(=O)(=O)CCCC(=O)Nc3cccnc3Cl)n2)cc1OC,inactive
9,COc1ccc([C@H]2CC(=O)C=C(c3ccc4c(c3)OCO4)C2)cc1OC,inactive
10,COc1cc(C(=O)OCC(=O)NC2CCCCCC2)ccc1OCC(C)C,inactive
11,CC(=O)OCC(=O)[C@@]1(O)CC[C@H]2[C@@H]3CCC4=CC(=O)CC[C@]4(C)[C@H]3C(=O)C[C@@]21C,inactive
12,COc1ccc(S(=O)(=O)N2CCOCC2)cc1NC(=O)COC(=O)CC1CC2CCC1C2 (stereo not drawn),inactive
13,Nc1c(Br)cc2c(c1Br)C(O)c1ccccc1-2 (stereo not drawn),inactive
14,CN(C)c1ncnc2c1C(c1ccccc1)C(C)(C)O2 (stereo not drawn),inactive
15,COc1ccc(OC)c(NC(=O)c2cc(-c3cc(F)ccc3OCC3CCCO3)n[nH]2)c1 (stereo not drawn),inactive
16,COc1cc(OC)cc(C(=O)OCC(=O)Nc2ccc(F)cc2F)c1,inactive
